In all, about 310,000 compounds went through this assay and about 2,200 (0.71%) showed an effect of 50% or more. The effect is printed as a negative number. This excerpt belongs to a sample that is enriched for strong results.
target: human ether-à-go-go-related gene (hERG) potassium channel (human, UniProt Q12809); assay: primary screen, population patch clamp on CHO cells stably expressing hERG; higher = less effect of the substance
Sequence (Q12809 whole entry, looked up): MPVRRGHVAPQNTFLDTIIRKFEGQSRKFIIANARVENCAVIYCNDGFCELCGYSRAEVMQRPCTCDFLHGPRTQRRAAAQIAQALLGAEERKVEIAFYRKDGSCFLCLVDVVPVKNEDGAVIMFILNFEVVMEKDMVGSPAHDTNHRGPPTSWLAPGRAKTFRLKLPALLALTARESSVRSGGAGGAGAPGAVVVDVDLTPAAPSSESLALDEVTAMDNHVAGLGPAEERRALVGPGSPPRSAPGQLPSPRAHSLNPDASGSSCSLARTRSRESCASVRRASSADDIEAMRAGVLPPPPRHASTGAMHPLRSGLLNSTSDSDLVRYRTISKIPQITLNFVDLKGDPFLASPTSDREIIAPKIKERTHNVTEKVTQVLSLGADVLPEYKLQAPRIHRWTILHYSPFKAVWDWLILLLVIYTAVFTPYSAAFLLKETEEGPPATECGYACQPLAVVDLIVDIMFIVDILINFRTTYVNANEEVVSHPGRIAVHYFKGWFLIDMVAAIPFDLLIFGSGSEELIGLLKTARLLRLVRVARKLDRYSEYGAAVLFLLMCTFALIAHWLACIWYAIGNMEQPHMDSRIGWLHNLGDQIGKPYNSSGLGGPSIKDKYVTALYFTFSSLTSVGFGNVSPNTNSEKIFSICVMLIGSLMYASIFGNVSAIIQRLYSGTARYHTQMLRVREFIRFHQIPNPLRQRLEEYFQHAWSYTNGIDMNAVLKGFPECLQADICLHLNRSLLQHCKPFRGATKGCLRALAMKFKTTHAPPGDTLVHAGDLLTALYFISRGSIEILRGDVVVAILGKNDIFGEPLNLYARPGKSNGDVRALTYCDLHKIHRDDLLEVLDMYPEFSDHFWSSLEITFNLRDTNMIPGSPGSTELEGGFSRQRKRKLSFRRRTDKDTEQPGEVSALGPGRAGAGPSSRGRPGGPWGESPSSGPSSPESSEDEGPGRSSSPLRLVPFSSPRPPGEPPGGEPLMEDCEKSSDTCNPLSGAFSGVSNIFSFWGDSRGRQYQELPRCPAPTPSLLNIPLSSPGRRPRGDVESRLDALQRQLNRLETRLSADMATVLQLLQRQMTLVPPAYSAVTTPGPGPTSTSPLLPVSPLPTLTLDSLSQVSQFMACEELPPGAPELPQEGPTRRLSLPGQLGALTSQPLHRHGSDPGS

Structure (SMILES)	hERG current change (%, negative = inhibition) at 1uM [%]
COc1ccc(CCNC(=O)c2cc([N+](=O)[O-])ccc2N2CCOCC2)cc1	1.7
COCc1c(C(=O)NCc2ccccc2CN2CCCC2)oc2ccccc12	-34
COc1cc2cc(C(c3nnnn3C(C)(C)C)N3CCc4ccccc4C3)c(=O)[nH]c2cc1OC (stereo not drawn)	-3.88
O=C(NCc1ccccc1)c1onc(CSc2ccc(F)cc2)c1C(=O)NCc1ccccc1	5.63
CSC1=NC2(CC(c3ccccc3)Oc3cc(O)ccc32)CC(C)(C)N1 (stereo not drawn)	-68.8
CC(CCc1ccccc1)NCC(O)c1cccc([N+](=O)[O-])c1.Cl (stereo not drawn)	-8.42
CCOc1ccc(NC(=O)CN2CCN(c3ccc(F)cc3)CC2)cc1	11.4
Cn1c(N)c(C(=O)COC(=O)CCCOc2ccc(Cl)cc2Cl)c(=O)n(C)c1=O	16
Cc1cccn2c(=O)c3cc(C(=O)NCc4ccco4)c(=N)n(C4CCCCC4)c3nc12	-84.8
O=C(NCCN1CCN(c2ccc([N+](=O)[O-])cc2)CC1)NCc1ccccc1	-20.2
CCn1ncc(NC(=O)Nc2cccc(C(F)(F)F)c2)c1C(N)=O	5.39
CC(=O)c1ccccc1NS(C)(=O)=O	9.61
CN1CCN(c2nc(-c3ccncc3)nc3ccccc23)CC1	-64.9
CCCCCC(=O)N1CCN(CCN=CC2=C(O)CC(c3cccs3)CC2=O)CC1 (stereo not drawn)	-109
COc1ccc(C(=O)/C=C/c2cn(CN3CCN(C)CC3)c3ccccc23)cc1	-3.29
Cc1cc(NC(=O)c2ccc3c(c2)C(=O)N(C)C3=O)no1	16.4
CC(=O)N1CCC(O)(c2cccc(C(F)(F)F)c2)CC1	8.78
Fc1ccc(-c2[nH]ncc2CN2CCN(c3ccc(F)cc3)CC2)cc1	-0.0709
c1ccc(CCCCN2C(Nc3ccccc3)=NC[C@@H]2Cc2ccccc2)cc1	-39.7
Cc1c(NC(=S)N2CCN(c3cccc(Cl)c3)CC2)c(=O)n(-c2ccccc2)n1C	9.46
Cc1cc(C)n2c(SC(C)C(=O)NC3(C#N)CCCCC3)nnc2n1 (stereo not drawn)	11.7
O=C(NCCNC(=O)c1ccc(-c2ccc(Cl)c(Cl)c2)o1)c1cnccn1	-54.4
COc1ccc(C)cc1S(=O)(=O)NCC(c1ccc2c(c1)OCO2)N1CCOCC1 (stereo not drawn)	5.86

Structure (SMILES)	hERG current change (%, negative = inhibition) at 1uM [%]
COc1cc(CN2CCN(Cc3ccc4cc(F)ccc4n3)CC2CCO)cc(OC)c1 (stereo not drawn)	-21.6
C=CCOc1ccccc1CN1CCC(Oc2cc(C(=O)NC3CC3)ccc2OC)CC1	-66.6
Cn1c(SCC(=O)NCC2CCCO2)ncc(C(=O)Nc2ccc(F)cc2)c1=O (stereo not drawn)	5.38
CCN(CC)CCOc1nnc(-c2ccc(C)cc2)c2ccccc12	-58.4
Cc1ccc(-c2nnn(CC(=O)NCCC3=CCCCC3)n2)cc1	18.4
Cc1nn(Cc2ccccc2)c(C)c1NC(=O)CSc1nc2c(c(C(F)(F)F)n1)CCc1ccccc1-2	2.11
O=C(CN(C1CCCCC1)S(=O)(=O)c1ccccc1)NCc1cccnc1	5.52
CCCOc1ccc(C2=CSC3=NCCN23)cc1.Cl	-0.939
CCOc1ccc(CN2CCN(Cc3cc4ccccc4o3)CC2CCO)cc1 (stereo not drawn)	-82
Cc1cccc(NC(=O)Cn2c(=O)n(Cc3ccco3)c(=N)c3c4c(sc32)COC(C)(C)C4)c1	3
Cl.O=C(NCCN1CCCC1)c1ccc(Br)cc1	3.38
CCOCCCNC(=O)c1cn(C)c(=O)c2cc(OC)c(OC)cc12	9.51
CCN(CC)CCCNC(=O)c1cn(CC)c2ccc(S(=O)(=O)N(C)C3CCCCC3)cc2c1=O	-5.96
Cc1c(C(=O)NCc2ccc3c(c2)OCO3)oc2ccc(S(=O)(=O)N3CCCC3)cc12	19.4
O=C1C2CCCCN2C(=O)N1CCCN1CCN(c2ccc(F)cc2)CC1 (stereo not drawn)	-3.12
COc1ccc(CCNCC(O)COc2cccc(Br)c2)cc1OC (stereo not drawn)	-39.5
CN1CCN(c2nc(Nc3ccc(F)cc3)nc(Nc3ccc(F)cc3)n2)CC1	-0.878
Cc1ccc(CNC(=O)N2CCN(c3ccc(C)cc3)CC2)cc1	14.1
CCOC(=O)C1CCCN(C/C=C/c2ccccc2[N+](=O)[O-])C1 (stereo not drawn)	-42.6
O=S(=O)(c1ccc(F)c(F)c1)N1CCN(Cc2ccc3c(c2)OCO3)CC1	-9.04
CCOc1ccccc1CN1CCN(Cc2nc3c(s2)CCCC3)CC1CCO (stereo not drawn)	-26.6
O=C(NCCc1ccccn1)C1CC(=O)N(Cc2ccccc2Cl)C1 (stereo not drawn)	4.09
COc1ccc(C)cc1S(=O)(=O)N(C)CC(=O)N1CCC(C(N)=O)CC1	9.99

Structure (SMILES)	hERG current change (%, negative = inhibition) at 1uM [%]
Cc1ccc(CS(=O)(=O)CCC(=O)NCCC(C)C)cc1	6.06
O=C(NCCCCO)C(F)(F)C(F)(F)C(F)(F)C(=O)NCCCCO	14.4
O=C(CNC(=O)/C(=C/c1ccccc1)NC(=O)c1ccc(Br)cc1)OCc1ccccc1	2.24
O=C(Nc1cccc(Cl)c1N1CCOCC1)c1ccc(Br)o1	4.08
Cn1cnnc1SCC(=O)OCN1C(=O)c2ccccc2C1=O	7.64
CC1CCN(C(=O)c2cccc(S(=O)(=O)N3CCCCC3)c2)CC1	2.17
CCOCCCNC(=O)CNC(=S)N(Cc1ccccc1F)C1CCCCC1	-6.79
CCOc1ccccc1N1CCN(CC(O)COCc2cccs2)CC1 (stereo not drawn)	-1.54
COc1ccc(NC(=O)c2ccc(NC(=O)c3cccs3)cc2)cc1	0.302
Cn1c(OCc2ccco2)nc2c1c(=O)n(Cc1ccc(Cl)c(Cl)c1)c(=O)n2C	6.62
Cc1cccn2c(=O)c3cc(C(=O)NCCCn4ccnc4)n(C)c3nc12	2.55
COc1ccc(CN2CCC(C(=O)c3ccc(F)cc3)CC2)cc1	-81
CCOC(=O)C(Cc1ccccc1)(NC(C)=O)C(=O)OCC	14.4
CCN(CC)CCN(C(=O)c1ccc(C(=O)c2ccccc2)cc1)c1nc2c(OC)cccc2s1.Cl	-33
CN(C)/C=N/c1cc(=O)[nH]c(=O)n1CC1CC1	17.1
COc1cc2c(cc1OC)CN(CC(=O)Nc1ccccc1C(=O)NC1CC1)CC2	-6.04
Cc1nc(Nc2ccccc2)[nH]c(=O)c1CCC(C)C	1.92
Cc1ccc(Nc2nc(N)nc(CN3CCc4ccccc4C3)n2)cc1	-31.5
CCOC(=O)/C(C(C)=O)=C1\OC(=O)c2ccccc21	8.9
CCCCN(C)CCN1C(=O)C2C(C(=O)Nc3ccc(Cl)cc3)C3C=CC2(O3)C1C(=O)NC1CCCCC1 (stereo not drawn)	-60.5
N#C/C(=C\c1ccc(OCCN2CCOCC2)cc1)C(=O)Nc1ccccc1F	12.6
O=C(Nc1cccc(NC(=O)c2ccccc2Cl)c1)c1ccc(F)cc1	7.98
CCCN1CCC(=O)N([C@H](CSc2ccc(C)cc2)c2ccccc2)CC1	-76.3

Structure (SMILES)	hERG current change (%, negative = inhibition) at 1uM [%]
O=C(c1ccco1)N1CCN(Cc2nnc(-c3cccc(Br)c3)o2)CC1	-51.6
COc1cc2c(cc1OC)C(=S)NC(C)(C)C2	14.8
O=C(COC(=O)c1ccc2ncsc2c1)Nc1cc([N+](=O)[O-])ccc1Cl	7.27
CC(/C=N/NC(=O)c1ccncc1)=C\c1ccco1	14.7
COc1ccc(CNC(=O)C2(CC3CC(c4ccccc4)=NO3)CCN(C(=O)C3(C)CC3)CC2)cc1 (stereo not drawn)	-37.1
CCOC(=O)c1c(NC(=O)C(NCCN(C)C)c2ccccc2)sc2c1CCCC2 (stereo not drawn)	-77.2
COc1ccc(NC(=O)C2CCC(C)(C(=O)O)C2(C)C)cc1 (stereo not drawn)	11.1
Cc1ccc(-n2cccn2)c(CN2CCCC(CNC(=O)c3ccc(F)cc3)C2)c1 (stereo not drawn)	-78.9
O=C(NCCc1ccc2c(c1)OCCO2)c1cc2ccccc2o1	-16.6
CCOc1ccc(C(=O)NC2CC3CCCC(C2)N3Cc2ccccc2)cc1 (stereo not drawn)	-20.4
Cc1nnc(NC(=O)c2c(F)c(F)c(F)c(F)c2F)s1	15.5
COc1ccc(C(=O)Nc2ccccc2NC(=O)c2ccco2)cc1OC	-9.39
CON(c1nc(Cl)nc(N(C)C)n1)S(=O)(=O)c1ccccc1Cl	6.38
CCOC(=O)c1oc2ccccc2c1CN1CCN(C)CC1.Cl	-50.2
CCOc1ccc2nc(N3CCC(C(=O)N4CCN(c5ncccn5)CC4)CC3)sc2c1	4.83
C/C(=N/O)c1ccc2c(c1)OCCOCCOc1cc(/C(C)=N/O)ccc1OCCOCCO2	-79.7
Cc1cc(NCCCN2CCOCC2)n2c(nc3ccccc32)c1C#N	-0.298
Cc1ccccc1CNC(=O)Cc1ccccc1[N+](=O)[O-]	0.014
CCNC(=O)OCCC12CC3CC(CC(C3)C1)C2	11.6
O=C(CCc1nnc2ccc(N3CCCC3)nn12)Nc1cc(F)ccc1F	-9.58
CCN1/C(=C/C=C/C=C/C=C/c2sc3ccccc3[n+]2CC)Sc2ccccc21.[I-]	7.57

— article PMC4336329 (PLoS ONE, 2015)
